Vaccinia Venus: vaccinia inhibition (Venus reporter) | Vaccinia virus Venus reporter expression, fluorescence | Potency, µM (doses to about 36.5 µM), without a hit: at the highest dose activity change, negative = inhibition, hits mostly inhibitors | 0.46% of 330,000 active; calls by dose curve; tested in A549 cells; note: nearly all actives have a fitted effect of over 30% in size
Vaccinia mCherry: vaccinia inhibition (mCherry reporter). AID 720579. Potency, µM (top dose mostly 36.5 µM), without a hit: at the highest dose activity change, negative = inhibition, hits mostly inhibitors. 0.63% of 310,000 active. Vaccinia virus mCherry reporter infection, fluorescence; calls by dose curve; tested in A549 cells; note: nearly all actives have a fitted effect of over 35% in size
Tb PYK inh: inhibitors of Trypanosoma brucei pyruvate kinase; TbPYK enzyme, Kinase-Glo Plus ATP luminescence, 45 min; Q57TT1; Potency, µM (doses to about 76.8 µM), without a hit: at the highest dose activity, negative = inhibition, usual class: inhibitors; 0.12% of 410,000 active; note: nearly all actives have a fitted effect of over 50% in size
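In this concentration-response screen, enzyme-free wells defined baseline while DMSO plates tracked drift. Each reaction combined TbPYK, substrate, compound and 130 uM ADP for 45 min at room temperature. Kinase-Glo Plus luminescence gave the signal.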
RE007 growth inh: less growth of the S. pombe RE007 Vpr strain; 0.21% of 360,000 active; Potency, µM (highest dose often 92.2 µM), for inactives: at the highest dose activity change, negative = less growth, most hits filed as inhibitors; AID 651644; S. pombe RE007 Vpr strain, BacTiter-Glo ATP luminescence, 24 h; active = well fitted falling curve with a large enough effect; inconclusive = small, poorly fitted or top-dose-only effect; inactive = no such curve, though single readings can be large or run the other way; note: nearly all actives have a fitted effect of over 50% in size
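Fission yeast RE007 carrying one integrated HIV-1 vpr copy, seeded at OD 0.01 in PMG+AL medium with 23 nL pinned compound. Grown 24 h at 30 degrees; viability read by BacTiter-Glo luminescence after 5 min.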
LmPK inhibitor: LmPK (Leishmania mexicana) enzyme inhibition. purified LmPK, Kinase-Glo ATP luminescence, 1 h. 0.37% of 290,000 active. Potency, µM (highest dose often 57.5 µM), without a hit: at the top dose activity change, negative = inhibition, actives largely listed as inhibitors. AID 1721
Target sequence (Q27686 whole entry, looked up): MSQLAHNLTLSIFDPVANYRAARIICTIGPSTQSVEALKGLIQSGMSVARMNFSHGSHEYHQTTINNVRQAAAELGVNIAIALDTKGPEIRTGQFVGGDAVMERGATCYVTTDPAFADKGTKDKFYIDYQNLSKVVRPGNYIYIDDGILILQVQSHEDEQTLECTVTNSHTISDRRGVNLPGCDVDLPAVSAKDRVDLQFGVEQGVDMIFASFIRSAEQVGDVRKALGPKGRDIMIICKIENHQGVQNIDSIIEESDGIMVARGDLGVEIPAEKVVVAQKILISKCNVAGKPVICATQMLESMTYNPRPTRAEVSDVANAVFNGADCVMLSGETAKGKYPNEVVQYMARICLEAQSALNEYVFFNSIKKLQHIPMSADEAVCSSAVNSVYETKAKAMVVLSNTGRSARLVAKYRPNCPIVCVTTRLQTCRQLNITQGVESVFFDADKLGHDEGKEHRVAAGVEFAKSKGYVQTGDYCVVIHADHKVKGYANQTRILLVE
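Screened at intermediate enzyme activity to detect both inhibitors and activators: LmPK at 0.1 nM, with a 0.5 nM enzyme column as activation reference. PEP 0.5 mM, ADP 0.1 mM; ATP detected by luminescence after 1 h.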
AMA1 RON2 block: disrupts binding of P. falciparum AMA1 to RON2 | Potency, µM (titrated, usually from 58.2 µM), for inactives: top-dose activity change, negative = inhibition, most hits filed as inhibitors | AlphaScreen AMA1-biotinylated RON2 peptide binding | 0.2% of 360,000 active | AID 720542;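 note: 0% = vehicle wells and -100% = peptide control; nearly all actives have a fitted effect of over 45% in size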
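AMA1 (3D7) with his tag at 25 nM final met compounds first, then biotinylated RON2 peptide at 25 nM; detection used donor plus acceptor beads, 10 µg/mL apiece, read by AlphaScreen after 30 min at room temperature.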
* hit, by the source's call; i = inactive; u = inconclusive; x = no result shown; [ ] = remark or other dose. Sampled rows, rich in hits. Any-hit rate of the full collection: about 1.3%. Unless noted, calls come from the whole dose curve; as a rule, active = well fitted curve in the direction sought with a large enough effect; inconclusive = small, poorly fitted or top-dose-only effect, or another doubt; inactive = no such curve, though single readings can be large; an effect the other way counts as inactive or inconclusive. Unless noted, % is set by controls: 0 for no effect and ±100 for the full control effect; potency is the fitted concentration of half-maximal effect.

SMILES | Vaccinia Venus | Vaccinia mCherry | Tb PYK inh | RE007 growth inh | LmPK inhibitor | AMA1 RON2 block
COc1cccc(/C=N/NC(=O)c2cc(-c3ccccn3)nc3ccccc23)c1O | u | 1µM* | -1.7% | 11.8% | x | 67.8%
Cc1ccc(NC2=C/C(=N\S(=O)(=O)c3cccs3)c3ccccc3C2=O)c(C)c1 | 6.31µM* | 10µM* | -11.8% | -15.2% | -26.6% | 4.47µM*
CCn1c(C(=O)NCc2ccc(F)cc2)cc2oc3ccccc3c21 | 10.1% | -16.3% | 2.1% | x | x | x
CCCCn1c(-c2cc(Cl)ccc2OC)n[nH]c1=S | x | x | u | 4.6% | 12.6µM* | 17.5%
COC1=C(N)C(=O)c2nc(-c3nc(C(=O)O)c(C)c(-c4ccc(OC)c(OC)c4O)c3N)ccc2C1=O | 0.631µM* | 0.708µM* | -29.9% | 19.6%[18.4 µM] | -3.8% | 67.0%
COc1ccc(Cl)cc1NC(=O)C1CCCN(S(=O)(=O)c2ccc3c(c2)CCCC(=O)N3)C1 (centres undefined) | -8.7% | -18.9% | -13.1% | x | x | x
Cc1cccc(-n2c(CNC(=O)c3ccc(S(=O)(=O)N4CCCCC4)cc3)n[nH]c2=S)c1 | -5.8% | -6.9% | 7.94µM* | 5.1% | 9.9% | 68.4%
Cc1cnc(C)c(-c2cc(F)cc3c2OC(CNC(=O)CN2CCCC2)C3)n1 (centres undefined) | -13.9% | -0.8% | x | x | x | x
COc1ccccc1-c1ccnc(-n2ncc(C(=O)NCc3cccnc3)c2C)n1 | u | -8.4% | x | x | x | x
NC(=S)N/N=C/c1cccc(/C=N/NC(N)=S)c1 | -5.2% | -1.1% | -10.0% | -12.7% | -3.5% | 66.4%
Fc1ccc(CNc2nc(-c3ccc(Cl)cc3)cc(C(F)(F)F)n2)cc1 | 5.1% | -12.4% | 0.3% | x | x | x
COc1ccc(C(=O)/C=C/Nc2cccc(O)c2)cc1 | x | x | x | -11.2%[3.69 µM] | 25.1µM* | 10.8%
C[N+]1(CCF)[C@@H]2CC[C@@H]1CC(OC(=O)C(O)(c1ccccc1)c1ccccc1)C2 (some centres undefined) | x | x | -4.9% | x | x | x
C/C(=N\Nc1nc(-c2ccccc2)cs1)c1cccs1 | -9.0% | i | u | -4.0% | -11.3% | -19.1%
CCN(c1ccccc1)S(=O)(=O)c1cc(C(=O)Nc2ccc(Br)cc2)ccc1F | 12.6µM* | 14.1µM* | -6.3% | 15.2% | 4.4% | -1.5%[11.6 µM]
CCc1ccc(S(=O)(=O)/N=C2\C=C(Nc3ccc(O)cc3)C(=O)c3ccccc32)cc1 | 3.98µM* | u | u | -27.1% | -19.4% | 25.1µM*
CCCCOc1cccc(C(=O)NC(=S)Nc2cccnc2)c1 | -0.9% | u | -4.5% | x | 1.5% | 2.1%
Cc1c(C(=O)N2CC3CCC2C3)sc2ncnc(NCCc3ccccn3)c12 (centres undefined) | -7.5% | -13.3% | x | x | x | x
COc1ccc(S(=O)(=O)Nc2cc(SCC(=O)O)c(O)c3ccccc23)cc1 | x | x | u | -25.7% | u | u
Cc1cnc(-n2ncc(C(=O)NCc3ccncc3)c2C(C)C)nc1-c1ccc(F)cc1 | -16.9% | -22.1% | x | x | x | x
CC(=O)Nc1ccccc1-c1nc(CNC(=O)c2ccc(C)cc2)c(C)o1 | -4.1% | -5.1% | x | x | x | x
c1csc(-c2nc(CN3CCSCC3)cs2)c1 | -10.3% | -15.5% | u | -14.8% | 15.8µM* | -5.9%
O=C(Nc1nnc2n1CCS2)c1ccc(F)cc1F | -7.1%[7.34 µM] | -5.4%[7.34 µM] | -3.8% | x | x | x
CC(=O)Oc1ccccc1C(=O)C=Cc1cccc([N+](=O)[O-])c1 | u | 14.1µM* | 7.2% | 25.1µM* | x | 7.7%
COc1cccc2c1Oc1cc([N+](=O)[O-])cc(N(C)C(C)=O)c1C=C2 | -20.8% | 7.08µM* | 1.4% | -8.5% | -2.8% | -5.8%
SMILES | Vaccinia Venus | Vaccinia mCherry | Tb PYK inh | RE007 growth inh | LmPK inhibitor | AMA1 RON2 block
O=C1C(Nc2ccc(O)cc2)=C/C(=N/S(=O)(=O)c2cccs2)c2ccccc21 | 2µM* | u | -22.9% | -29.7% | u | 25.1µM*
S=C(Nc1ccc(Cl)c(Cl)c1)NC1CCN(Cc2ccccc2)CC1 | 14.1µM* | x | 19.4% | -2.6% | 0.8% | -8.4%
Cc1ccc(Nc2c3c(nc4nc(-c5cccs5)nn24)CCCC3)cc1F | u | 11.2µM* | -4.8% | x | x | x
Cc1nc(Nc2nc(-c3ccccc3)cc(=O)[nH]2)nc2ccccc12 | 10µM* | 10µM* | 6.1% | 1.2% | x | -2.7%
COc1ccc(-c2n[nH]c(=S)n2-c2ccc3c(c2)OCCO3)cc1 | x | x | u | 4.1% | u | 56.9%
C=CC[C@H](CC(=O)N[C@H](CO)Cc1ccccc1)C(=O)N[C@@H](COC(=O)[C@@H](CC=C)CC(=O)OC(C)(C)C)Cc1c[nH]c2ccccc12 | u | u | -1.5% | 4.7% | x | -4.8%
Cc1ccc(N2C(=O)C3C4C=CC(CNC(=S)Nc5ccc(Cl)cc5)(O4)C3C2=O)cc1 (centres undefined) | -14.3% | -26.2% | -19.1% | 22.4µM* | 2.6% | -10.3%
O=C(Nc1ccc(N2CCCCC2)c(Cl)c1)c1cccnc1 | 1.6% | 12.6µM* | 0.0% | -9.0% | -0.3% | 58.7%
COc1cc(-c2ccc3c(=O)c4ccccc4sc3c2)cc(OC)c1OC | 14.1µM* | -33.5% | 3.3% | 0.7% | x | 0.0%
COc1cccc(-c2ccnc(-n3ncc(C(=O)NCC(C)(C)CN(C)C)c3C)n2)c1 | -10.7% | -14.2% | x | x | x | x
COc1ccc(NC(=S)NC(NC(=O)c2cccc(Cl)c2)C(Cl)(Cl)Cl)c([N+](=O)[O-])c1 (centres undefined) | u | u | -2.3% | -7.5% | 0.7% | 15.8%
COc1ccc(OC)c2[nH]c(=O)c(CCNS(=O)(=O)c3ccc(Cl)cc3)cc12 | -6.7% | x | -1.0% | 11.1% | 9.0% | 4.2%
COc1cc([N+](=O)[O-])c(OC)cc1SCc1n[nH]c(=S)n1-c1ccc(C)cc1 | u | u | 2.51µM* | -2.6% | u | 49.6%
Cc1cc(-c2ccccc2)nc(N/N=C/c2ccc(O)cc2)n1 | -24.4% | 8.91µM* | -4.4% | -3.2% | x | 78.9%
C[C@]12c3[nH]c4ccc(Cl)cc4c3CCN1C(=O)[C@@H](CC(=O)NCC13CC4CC(CC(C4)C1)C3)C[C@@H]2C(=O)N1CCOCC1 | 12.6µM* | u | -1.5% | 4.3% | x | -11.7%
Cc1cc(SCC(=O)N/N=C/c2ccc(O)c(O)c2O)c(C)cc1Br | u | 12.6µM* | 9.8% | u | -4.0% | 27.8%
COc1cc(=O)n2c(c1C(=O)NCc1ccco1)CCN(C(=O)c1ccc(C)c(C)c1)CC2 | -10.0% | -22.1% | x | x | x | x
COc1ccc2sc(-c3ccc(S(C)(=O)=O)cc3)c(C#CCO)c2c1 | u | 10µM* | -3.9% | -2.7% | x | 8.2%
O=C1C(Cl)=C(N2CCCCC2)C(=O)C(Cl)=C1c1cnc(N2CCCCC2)s1 | x | x | u | -25.5% | 20µM* | 8.91µM*
COc1cc(CN2CCC(C(=O)NC(c3ccc(F)cc3)c3ccc4ccccc4n3)CC2)cc(OC)c1 (centres undefined) | 14.1µM* | u | 4.1% | -3.0% | x | -13.1%
COc1cc(CN2CCCC(c3nc(-c4ccncc4)ncc3-c3ccccc3)C2)ccc1O (centres undefined) | -0.2% | -12.1% | x | x | x | x

Screens as filed in PubChem BioAssay.
